Experimental data reported in PubChem BioAssay (NCATS).
Records with an inconclusive call do not appear. Active and inactive are the calls of the source. Calls come from the whole dose curve; as a rule, active = well fitted curve in the direction sought with a large enough effect; inconclusive = small, poorly fitted or top-dose-only effect, or another doubt; inactive = no such curve, though single readings can be large; an effect the other way counts as inactive or inconclusive.

Columns and labels:
[1] = OV-SAHO Cancer Cell Toxicity qHTS against the NCATS CANVASS Library (AID 1347348); note: nearly all actives have a fitted effect of over 55% in size
In short: (§1)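 ATP content after 72 h treatment, detected by CellTiter-Glo luminescence (15min room-temperature development), reflects cell viability. Wells contained 1000 cells and received compounds at 11 concentrations.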

[2] = Panc-1005 Cancer Cell Toxicity qHTS against the NCATS CANVASS Library (AID 1347349); note: nearly all actives have a fitted effect of over 60% in size
In short: as §1

[3] = U-118MG Cancer Cell Toxicity qHTS against the NCATS CANVASS Library (AID 1347351); conditions: outcome: dose series up to 38.3 µM
In short: as §1

[4] = COV-362 Cancer Cell Toxicity qHTS against the NCATS CANVASS Library (AID 1347352)
In short: (§2)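 Toxicity was measured as CellTiter-Glo luminescence after 72 h exposure to an 11-point compound series. Compound was added to 1000 cells/well 4 h after seeding.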

[5] = A2780 Cisplatin Sensitive Ovarian Cancer Cell Toxicity qHTS against the NCATS CANVASS Library (AID 1347353); conditions: outcome: dose series up to 46.1 µM; note: nearly all actives have a fitted effect of over 60% in size
In short: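 Cisplatin-sensitive A2780 ovarian cells (750/well) received compound in 11 concentrations, and were incubated 72 h at 37 °C. ATP content was measured by ATPLite luminescence; bortezomib served as control.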

[6] = UWB1.289-WTBRCA1 Cancer Cell Toxicity qHTS against the NCATS CANVASS Library (AID 1347354); conditions: outcome: dose series up to 38.3 µM
In short: as §2

[7] = HEK-293 Cancer Cell Toxicity qHTS against the NCATS CANVASS Library (AID 1347355); note: nearly all actives have a fitted effect of over 65% in size
In short: as §2

[8] = HPAF-II 24hr Apoptosis Induction qHTS against the NCATS CANVASS Library (AID 1347356)
In short: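 Caspase-Glo 3/7 luminescence, read after 15 min room-temperature development, measures apoptosis in HPAF-II cells treated 24 h at 37 degrees C with an 11-point concentration series; 500 cells/well; doxorubicin control.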

[9] = HEK293 18hr Apoptosis Induction qHTS against the NCATS CANVASS Library (AID 1347357)
In short: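 Caspase-Glo 3/7 luminescence (15 min, room temperature) measured apoptosis after an 18-hour, 37 degrees C exposure of HEK293 cells (500 cells/well) to compounds in 11 points.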

[10] = HPAF-II 12hr Apoptosis Induction qHTS against the NCATS CANVASS Library (AID 1347358)
In short: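 Caspase-3/7 activation by DEVD-substrate luminescence (Caspase-Glo 3/7, 15 min, room temperature) after a 12-hour compound exposure in 11 concentrations, of HPAF-II pancreatic cells seeded at 500/well in DMEM with 10% FBS.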

[11] = HEK293 24hr Apoptosis Induction qHTS against the NCATS CANVASS Library (AID 1347359)
In short: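 HEK293 cells, 500 per well, exposed to an 11-point compound series for 24 hours at 37 degrees C. Caspase 3/7 activity read by Caspase-Glo luminescence (DEVD substrate) after 15 min at room temperature.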

[12] = HPAF-II 18hr Apoptosis Induction qHTS against the NCATS CANVASS Library (AID 1347360)
In short: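 Caspase-3/7 activation was measured with luminescent Caspase-Glo 3/7 reagent (15 min, RT) in HPAF-II cancer cells (500 cells/well). Before detection, cells had been treated for 18 h at 37 C with compounds (11 points).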

[13] = HEK293 12hr Apoptosis Induction qHTS against the NCATS CANVASS Library (AID 1347361)
In short: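 HEK293 cells (500/well, DMEM + 10% FBS) were exposed to natural products across an 11-point series for 12 hours at 37 degrees C. Caspase-3/7 activity was then measured with DEVD luciferase luminescence after 15 min at room temperature.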

[14] = KB-8-5-11 Cancer Cell Toxicity qHTS against the NCATS CANVASS Library (AID 1347364); note: nearly all actives have a fitted effect of over 75% in size
In short: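 Viability read as CellTiter-Glo luminescence after 72 h at 37 °C, 5% CO2. 11-point compound series on 500 KB-8-5-11 cells/well in DMEM/10% FBS. Follow-up plating included 1 uM tariquidar in the medium.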

[15] = SDT Cancer Cell Toxicity qHTS against the NCATS CANVASS Library (AID 1347365);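 note: SDT canine glioma cells 500 per well in 1536 well plates; nearly all actives have a fitted effect of over 60% in size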
In short: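 Cytotoxicity taken from CellTiterGlo ATP luminescence after 72 hr at 37C, 5% CO2. Canine glioma line SDT, 500 cells/well, treated at 11 concentrations; bortezomib dose series as control.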

[16] = KB-3-1 Cancer Cell Toxicity qHTS against the NCATS CANVASS Library (AID 1347366); conditions: outcome: dose series up to 46.1 µM; note: nearly all actives have a fitted effect of over 75% in size
In short: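 CellTiter-Glo luminescence measured viability after 72 h at 37C. KB-3-1 cells were seeded at 500 per well in DMEM/10% FBS.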

[17] = UWB1.289 Cancer Cell Toxicity qHTS against the NCATS CANVASS Library (AID 1347347); note: nearly all actives have a fitted effect of over 60% in size
In short: as §1

[18] = SW1088 Cancer Cell Toxicity qHTS against the NCATS CANVASS Library (AID 1347350); conditions: SW1088 viability, CellTiter-Glo luminescence, 72 h; at 38.3 µM (top of the series); note: nearly all actives have a fitted effect of over 75% in size
In short: as §1

[19] = test system: NAD(P)H diaphorase (Clostridium kluyveri); assay: Diaphorse counterscreen qHTS: Assay Interference Panel against the NCATS CANVASS Library (AID 1347362)
In short: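 Clostridium kluyveri diaphorase in PBS + 0.01% Tween-20 preincubated 15 min with compounds. Resazurin and NADH then added for 5 min at room temperature in the dark; resorufin fluorescence read (ex 525, em 598).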

[20] = molecular target: Luciferin 4-monooxygenase (Photinus pyralis) (UniProt P08659); assay: Firefly luciferase counterscreen qHTS: Assay Interference Panel against the NCATS CANVASS Library (AID 1347363)
In short: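 Purified P. pyralis luciferase (0.04 ug/mL, 4x reagent) added to Tris-acetate buffer with 0.013 mM D-luciferin, 0.013 mM ATP and 13.3 mM Mg-acetate; compounds preincubated 15 min, then luminescence read after 5 min, RT.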

Measured: outcome

Chain of Luciferin 4-monooxygenase (Photinus pyralis) (P08659 whole entry, looked up): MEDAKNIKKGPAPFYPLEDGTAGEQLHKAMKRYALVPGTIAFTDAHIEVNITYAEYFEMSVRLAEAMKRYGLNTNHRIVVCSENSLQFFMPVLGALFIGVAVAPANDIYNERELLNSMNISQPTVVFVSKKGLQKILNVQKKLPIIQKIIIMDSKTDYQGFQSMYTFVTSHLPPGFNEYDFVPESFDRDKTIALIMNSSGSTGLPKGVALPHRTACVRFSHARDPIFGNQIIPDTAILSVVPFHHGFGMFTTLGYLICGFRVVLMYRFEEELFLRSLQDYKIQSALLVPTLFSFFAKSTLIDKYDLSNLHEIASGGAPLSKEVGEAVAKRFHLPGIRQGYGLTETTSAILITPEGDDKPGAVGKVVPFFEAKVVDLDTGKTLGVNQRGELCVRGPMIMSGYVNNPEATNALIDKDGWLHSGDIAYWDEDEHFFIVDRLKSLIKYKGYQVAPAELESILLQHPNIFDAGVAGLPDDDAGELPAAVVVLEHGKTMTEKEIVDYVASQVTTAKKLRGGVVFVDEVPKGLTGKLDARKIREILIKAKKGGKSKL

O=c1cc(-c2ccccc2)oc2cc(O)c(O)c(O)c12
inactive: [1] | [2] | [3] | [4] | [5] | [6] | [7] | [8] | [9] | [10] | [11] | [12] | [13] | [14] | [15] | [16]

COC(=O)[C@@H]1[C@H]2C[C@H]3c4[nH]c5ccccc5c4CCN3C[C@@H]2CC[C@@H]1O
inactive: [17] | [1] | [2] | [18] | [3] | [4] | [5] | [6] | [7] | [8] | [9] | [10] | [11] | [12] | [13] | [19] | [20] | [14] | [15] | [16]

O=C(O)C(O)Cc1ccc(O)c(O)c1 (stereo not drawn)
inactive: [17] | [1] | [18] | [3] | [4] | [5] | [6] | [8] | [9] | [10] | [11] | [12] | [13] | [20] | [14] | [15] | [16]
